Screening results: PubChem BioAssay, National Center for Advancing Translational Sciences (NCATS)
LMNA splice mod – LMNA splicing modulation. Potency, µM (titrated, usually from 46.1 µM), inactives show top-dose ratio change, negative = inhibition, actives largely listed as inhibitors. HeLa LMNA splicing GFP/RFP minigene ratio, 48 h. 0.01% of 200,000 active; active = well fitted inhibition curve with a large enough effect in the signal ratio, with a control signal flat, not every such curve was filed as active; inconclusive = small, poorly fitted or top-dose-only effect, or effect the other way, or a change in a side signal; the % refers to the signal ratio
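S3 HeLa cells stably expressing lamin A-EGFP splicing minigene plus DsRed2, 600 cells/well, 48 h compound exposure at 37C. Laser-scanning cytometry; analysed as GFP (500-530 nm)/RFP (575-640 nm) total intensity ratio; 0.5% DMSO vehicle.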
ALDH1A1 inh – inhibitors of human aldehyde dehydrogenase 1A1. Purified ALDH1A1, NADH fluorescence, propionaldehyde substrate. 7.3% of 220,000 active. P00352. Potency, µM (series often up to 75.3 µM), without a hit: at the top dose activity, negative = inhibition, actives largely listed as inhibitors; active = well fitted inhibition curve with a large enough effect, not every such curve was filed as active; inconclusive = small, poorly fitted or top-dose-only effect, or another doubt; inactive = no such curve, though single readings can be large or run the other way;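 also: plate controls were no enzyme wells and a reference inhibitor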
HPGD block – HPGD (human) dehydrogenase inhibition; P15428; Potency, µM, without a hit: at the highest dose activity change, negative = inhibition, usual class: inhibitors; purified HPGD, NADH fluorescence kinetic, PGE2 substrate; 4.3% of 150,000 active; AID 894; active = well fitted inhibition curve with a large enough effect, not every such curve was filed as active; inconclusive = small, poorly fitted or top-dose-only effect, or another doubt; inactive = no such curve, though single readings can be large or run the other way
Target sequence (P15428 whole entry, looked up): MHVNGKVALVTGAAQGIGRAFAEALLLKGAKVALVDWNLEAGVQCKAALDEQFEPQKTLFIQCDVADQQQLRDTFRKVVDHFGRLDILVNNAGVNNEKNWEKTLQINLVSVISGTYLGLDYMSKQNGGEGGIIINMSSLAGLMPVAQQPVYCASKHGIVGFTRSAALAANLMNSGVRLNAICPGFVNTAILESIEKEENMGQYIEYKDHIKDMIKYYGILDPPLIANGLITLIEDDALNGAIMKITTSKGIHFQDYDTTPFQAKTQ
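NADH formation kinetics: reaction with 30 uM PGE2 and 1 mM NAD+ (final), 20 nM enzyme, Tris-HCl pH 8 with Tween 20, after 15 min compound preincubation at room temperature. Fluorescence change, last versus first of five reads.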
IMPase Li cell – membrane-permeable IMPase blocker, potentiated with lithium | CHO-M1 cells, IP1 TR-FRET (IP-One), carbachol + lithium | Potency, µM (titrated, usually from 59.4 µM), inactives show at the highest dose activity, negative = IMPase inhibition, usual class: inhibitors | 0.35% of 210,000 active | AID 1457;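 also: IP1 builds up when IMPase is blocked and the TR-FRET signal falls; plate controls were basal vehicle for no effect and high inhibitor control for full effect; nearly all actives have a fitted effect of over 50% in size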
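Concentration–response in CHO-M1 cells, lithium-potentiated; 30 min at 37C. IP1 detected by competitive TR-FRET after 10 min lysis at RT. Hill-fitted AC50.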
KinaseGlo FLuc – Kinase-Glo luciferase inhibition (counter-screen). Kinase-Glo luciferase, ATP luminescence, 8 min. Potency, µM (titrated, usually from 38.3 µM), without a hit: top-dose activity change, negative = inhibition, hits mostly inhibitors. 0.28% of 200,000 active; also: nearly all actives have a fitted effect of over 60% in size
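Light output from Kinase-Glo luciferase with luciferin and 10 uM ATP in 50 mM imidazole pH 7.2, KCl, MgCl2, Tween 20, BSA; compound pin-delivered, 8-min ambient incubation, then luminescence read.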
* hit, by the source's call; ? = inconclusive; / = no result shown; [ ] = remark or other dose. Rows were chosen to be rich in hits. Some 9% of all compounds tested hit in one or more screens of this group. Unless noted, calls follow the shape of the dose curve; as a rule, active = well fitted curve in the direction sought with a large enough effect; inconclusive = small, poorly fitted or top-dose-only effect, or another doubt; inactive = no such curve, though single readings can be large; an effect the other way counts as inactive or inconclusive. Unless noted, % is scaled to controls: 0 for no effect and ±100 for the full control effect; potency is read from the fitted curve at half-maximal effect.

SMILES	LMNA splice mod	ALDH1A1 inh	HPGD block	IMPase Li cell	KinaseGlo FLuc
O=C1N/C(=C/c2cccn2-c2ccccc2)C(=O)N1Cc1ccccc1F	-11.6%	?	-14.3%	-0.4%	-2.1%
Cc1cc(C(=O)CSc2nc3ccccc3c(=O)n2C)c(C)n1Cc1ccc2c(c1)OCO2	?	-12.4%	-23.5%	11.9%[38.3 µM]	-1.7%
N/C(=N\OC(=O)c1cc(Br)ccc1Cl)c1ccccn1	-1.0%[46 µM]	-14.9%	/	10.8%	-4.2%
Cc1ccc(-c2noc(CN3CCN(c4ccccc4F)CC3)n2)cc1	-22.9%	11.2µM*	-13.8%	46.9%[38.3 µM]	1.5%
CCCn1c(-c2ccc(F)cc2)nc2c(NC(C)CN(C)C)nc(C)nc21 (stereo not drawn)	/	?	-27.5%	3.1%	-1.9%
COC(=O)CN1C(=O)N/C(=C/c2cc(Cl)c(OC)c(OC)c2)C1=O	/	3.98µM*	/	-7.0%	1.6%
Cc1ccccc1NC(=S)NC(NC(=O)c1ccco1)C(Cl)(Cl)Cl (stereo not drawn)	?	9.46µM*	-15.8%	10.0%	-2.6%
Cc1ccccc1-c1cc(-c2ccccc2O)n[nH]1	-4.1%	10.3%	?	44.0%[38.3 µM]	0.8%
CN(CCc1ccccn1)c1ccc2c(c1)C(=O)c1ccccc1-2	/	-5.0%[13.5 µM]	-8.4%	10.0%	-2.3%[7.66 µM]
C=CCc1cccc(C2C(C)CCC3C(=O)N4C(CCC(C)C4c4cccc(CC=C)c4)C(=O)N32)c1 (stereo not drawn)	/	6.31µM*	/	/	/
CC1CCCC(C)N1C(=O)c1cc(-c2ccc(Cl)c(Cl)c2)on1 (stereo not drawn)	9.6%	-18.8%	17.8µM*	14.1%[38.3 µM]	-1.5%
COc1ccccc1-c1noc(CCC(=O)Nc2ccccc2Cl)n1	-15.4%	28.2µM*	25.1µM*	4.5%	-0.5%
O=[N+]([O-])c1cc(/C=N\Nc2nccs2)ccc1O	-6.0%	?	8.91µM*	25.1%[38.3 µM]	-20.5%
CCOC(=O)c1sc(N)c(C(=O)Nc2ccccc2OC)c1C	-10.0%[9.22 µM]	4.47µM*	/	5.9%	-3.3%
COCCn1c(SCC(=O)c2ccc(F)cc2)nnc1C(C)C	8.6%	12.6µM*	-21.0%	13.9%[38.3 µM]	-2.3%
CN(C)C(=O)C1C2NC(=S)N(c3cccc(Cl)c3)C1(C)Oc1ccc(Cl)cc12 (stereo not drawn)	/	-3.4%	/	2.8%	/
O=C(c1ccc(N2CCCC2=O)cc1)N1CCOCC1	-11.9%	18.8%	22.4µM*	12.2%	7.7%
COc1ccc(CNC(=O)Cn2c(=O)n3nc(-c4ccc(OC)cc4)nc3c3ccccc32)cc1	12.8%[46 µM]	/	/	/	/
COc1cc2c(cc1OC)C1(CCCCC1)CN(C)C2	12.0%[46 µM]	/	/	/	/
Cc1ccc(CN(C(=O)COc2cccc(Cl)c2)c2ccccn2)o1	-15.5%[46 µM]	/	/	/	/
Cc1ccn2c(C=O)c(-c3ccc(F)cc3)c(C=O)c2c1	/	12.6µM*	/	?	-2.2%
Cc1ccc(C(=O)Nc2ccc(S(=O)(=O)N(Cc3ccccc3)c3ccccc3)cc2)cc1	12.4%[46 µM]	/	/	/	/
O=C(Nc1ccc(Oc2ccccc2)cc1)C1CCN(c2c3c(nc4ncnn24)CCC3)CC1	?	?	-15.3%	32.1%[38.3 µM]	0.8%
CCSc1nc(-c2ccccc2)c(C#N)c(=O)[nH]1	-9.7%	?	28.2µM*	2µM*	9.5%
Cc1cccc(C(=O)NC(=S)NNC(=O)COc2ccc(Cl)cc2)c1	?	9.46µM*	/	0.7%	3.0%
SMILES	LMNA splice mod	ALDH1A1 inh	HPGD block	IMPase Li cell	KinaseGlo FLuc
CCn1c(O)c(N=N)c2ccccc21	4.0%[46 µM]	-4.5%	/	3.8%	5.8%
O=C(c1cc(C(F)(F)F)cc(C(F)(F)F)c1)N1CCC2(CCN(Cc3ccncc3)CC2)CC1	/	17.3%	-2.2%	3.9%	-2.2%
CCOC(=O)c1[nH]cnc1C(=O)Nc1ccccn1	-0.5%	0.251µM*	/	/	/
CC(C)NC(=O)/C=C/C(=O)O	/	23.6%	/	0.6%	-2.5%
O=C1OC(c2ccccc2)=C/C1=C/N1CCCCC1	28.6%	10µM*	?	20.2%[38.3 µM]	-5.4%
CC(Nc1nc2ncn(Cc3ccccc3)c2c(=O)[nH]1)C(=O)O (stereo not drawn)	5.5%	0.6%	28.2µM*	8.0%[38.3 µM]	0.7%
Cc1ccccc1NC(=O)N1CCN(c2ncccn2)CC1	/	-3.2%	/	5.7%	0.3%
